Assay results published in paper PMC4336329 (PLoS ONE, 2015).
The whole screen tested about 310,000 compounds, of which about 14,000 (4.5%) showed an effect of 50% or more. Effects have a minus sign here. Many of the other results were omitted from the sample, so strong results are more common in it than they were.

Biological target: human ether-à-go-go-related gene (hERG) potassium channel (human, UniProt Q12809)
Assay: primary screen, population patch clamp on CHO cells stably expressing hERG; higher = less effect of the substance
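Further: peak tail current of the secondary pulse compared with the same well before compound.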

human ether-à-go-go-related gene (hERG) potassium channel, sequence (Q12809 whole entry, looked up): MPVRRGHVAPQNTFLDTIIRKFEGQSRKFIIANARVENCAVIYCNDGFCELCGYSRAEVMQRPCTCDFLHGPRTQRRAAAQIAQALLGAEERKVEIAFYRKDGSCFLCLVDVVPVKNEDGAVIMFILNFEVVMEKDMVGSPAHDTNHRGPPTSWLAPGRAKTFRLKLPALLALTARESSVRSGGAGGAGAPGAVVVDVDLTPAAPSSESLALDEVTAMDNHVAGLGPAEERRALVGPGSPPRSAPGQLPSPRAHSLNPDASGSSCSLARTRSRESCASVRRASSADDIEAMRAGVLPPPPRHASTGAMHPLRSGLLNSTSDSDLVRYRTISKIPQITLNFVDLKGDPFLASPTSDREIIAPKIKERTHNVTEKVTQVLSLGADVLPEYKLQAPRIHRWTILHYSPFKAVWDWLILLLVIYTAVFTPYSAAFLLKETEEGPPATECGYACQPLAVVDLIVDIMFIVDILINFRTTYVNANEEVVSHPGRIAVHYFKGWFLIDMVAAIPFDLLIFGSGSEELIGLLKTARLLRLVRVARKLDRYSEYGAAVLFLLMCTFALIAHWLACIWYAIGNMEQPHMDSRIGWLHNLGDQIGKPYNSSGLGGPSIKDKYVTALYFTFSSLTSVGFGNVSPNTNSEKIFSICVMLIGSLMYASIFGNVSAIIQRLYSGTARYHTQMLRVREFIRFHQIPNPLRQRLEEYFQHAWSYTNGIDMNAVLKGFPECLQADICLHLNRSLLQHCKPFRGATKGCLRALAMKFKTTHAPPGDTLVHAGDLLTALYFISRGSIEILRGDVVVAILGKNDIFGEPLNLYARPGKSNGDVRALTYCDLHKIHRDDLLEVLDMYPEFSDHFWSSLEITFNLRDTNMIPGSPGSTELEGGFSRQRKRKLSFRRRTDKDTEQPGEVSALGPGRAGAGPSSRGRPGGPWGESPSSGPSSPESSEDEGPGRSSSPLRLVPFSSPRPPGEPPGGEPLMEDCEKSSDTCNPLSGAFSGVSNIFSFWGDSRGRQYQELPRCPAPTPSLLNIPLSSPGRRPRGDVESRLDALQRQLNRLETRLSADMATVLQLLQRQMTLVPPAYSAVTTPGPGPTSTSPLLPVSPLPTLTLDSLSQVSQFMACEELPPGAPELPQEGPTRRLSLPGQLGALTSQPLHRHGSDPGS

First: O=C(COc1ccccc1)NCC(=O)N/N=C/c1ccc(Br)cc1
Second: CCOc1ccccc1C(=O)OCC(=O)Nc1ccc(OC(F)F)cc1
The “hERG current change (%, negative = inhibition) at 10uM” value of the first is higher: -14.6% for the first, -54% for the second.

Going from `CCCCCCCCCC(=O)N/N=C(\C)c1cccnc1` to `CCOC(=O)c1cccc(NC(=O)CCn2cccc2)c1`, the “hERG current change (%, negative = inhibition) at 10uM” value falls from 9.29% to -27.7%.

First: COc1ccc(C(C)=O)c2c1OCCO2
Second: COc1ccccc1Nc1nc(C)cc(=O)[nH]1
The “hERG current change (%, negative = inhibition) at 10uM” value of the first is higher: -3.35% for the first, -7.91% for the second.

Compared with `COc1ccc(C(=O)Nc2ccc(S(=O)(=O)Nc3nccnc3OC)cc2)cc1`, `COc1ccc(N(Cc2cc3cc(OC)ccc3[nH]c2=O)S(=O)(=O)c2ccc(NC(C)=O)cc2)cc1` is lower in “hERG current change (%, negative = inhibition) at 10uM” value: 8.73% for the first, 5.64% for the second.

First: COc1cccc(C(=O)N2CCC(N3CC(C)OC(C)C3)CC2)c1.O=C(O)C(=O)O (centres unmarked)
Second: CCC1CCC(N2CCN(c3cccc(OC)c3)CC2)CC1 (centres unmarked)
The “hERG current change (%, negative = inhibition) at 10uM” value of the first is higher: 14.4% for the first, -33.7% for the second.

Compared with `O=S(=O)(O/N=C1\CCCc2ccccc21)c1ccccc1`, `COc1c2ccccc2nc2ccccc12` is higher in “hERG current change (%, negative = inhibition) at 10uM” value: 7.59% for the first, 13.3% for the second.

Going from `O=[N+]([O-])c1ccc(N2CCSCC2)cc1` to `O=[N+]([O-])c1ccc(N2CCN(c3ccccc3)CC2)cc1`, the “hERG current change (%, negative = inhibition) at 10uM” value rises from -10.4% to 4.77%.

Compared with `CC1CCC(N2CCN(c3ccc([N+](=O)[O-])cc3)CC2)CC1` (centres unmarked), `CCC1CCC(N2CCN(c3ccc([N+](=O)[O-])cc3)CC2)CC1` (centres unmarked) is lower in “hERG current change (%, negative = inhibition) at 10uM” value: -74.8% for the first, -79.8% for the second.

Going from `CCN1CCC(N2CCN(c3ccc(F)cc3)CC2)CC1` to `CCN1CCC(N2CCN(c3ccc(Cl)cc3)CC2)CC1`, the “hERG current change (%, negative = inhibition) at 10uM” value falls from -5.34% to -18.8%.

First: O=[N+]([O-])c1ccc(N2CCN(c3ccc(F)cc3)CC2)cc1
Second: CCCN1CCC(N2CCN(c3ccc([N+](=O)[O-])cc3)CC2)CC1
The “hERG current change (%, negative = inhibition) at 10uM” value of the first is higher: -17.9% for the first, -74.3% for the second.

Compared with `CCS(=O)(=O)N1CCC(N2CCN(c3ccccc3)CC2)CC1`, `CCC1CCC(N2CCN(c3ccccc3F)CC2)CC1` (centres unmarked) is lower in “hERG current change (%, negative = inhibition) at 10uM” value: -10.9% for the first, -22.2% for the second.

First: CCC1CCC(N2CCN(c3ccc(F)cc3)CC2)CC1 (centres unmarked)
Second: CCC(C)N1C(=O)CCC1C(=O)N1CCN(c2ccc(F)cc2)CC1 (centres unmarked)
The “hERG current change (%, negative = inhibition) at 10uM” value of the first is lower: -52.1% for the first, -28.3% for the second.

First: COCCNC(=S)N/N=C/c1c2ccccc2cc2ccccc12
Second: Cc1ccc(O)c(Nc2c3ccccc3nc3ccccc23)c1
The “hERG current change (%, negative = inhibition) at 10uM” value of the first is higher: 15.5% for the first, -52.8% for the second.

First: CCOC(=O)C(CC(=O)O)NCc1ccco1 (centres unmarked)
Second: Cc1ccc(C2(c3ccccc3)NC(=O)N(CC(=O)NCc3ccco3)C2=O)cc1C (centres unmarked)
The “hERG current change (%, negative = inhibition) at 10uM” value of the first is higher: 17.4% for the first, -50.4% for the second.

Compared with `CCC(C)N(CC(=O)NCc1ccc(OC)cc1)C(=O)c1csnn1` (centres unmarked), `COc1ccccc1C(=O)OCC(=O)Nc1ccc(OC(F)F)cc1` is lower in “hERG current change (%, negative = inhibition) at 10uM” value: -18.3% for the first, -32.2% for the second.

First: COc1ccc(N2CCN(C(=S)NCc3ccccc3)CC2)cc1
Second: O=C(NCC(c1cccnc1)N1CCN(c2ccc(F)cc2)CC1)c1ccco1 (centres unmarked)
The “hERG current change (%, negative = inhibition) at 10uM” value of the first is higher: 15.3% for the first, -47.7% for the second.

First: CCOc1cc(C(=O)OCC(=O)Nc2ccc(SC(F)F)cc2)cc(OCC)c1OCC
Second: COc1cc(C(=O)OCC(=O)Nc2ccc(SC(F)F)cc2)cc(OC)c1OC
The “hERG current change (%, negative = inhibition) at 10uM” value of the first is higher: 4.57% for the first, -55.7% for the second.

First: COc1cc(C(=O)OCC(=O)Nc2ccc(C)cc2)cc(OC)c1OC
Second: COc1cc(NC(=O)CSc2c3c(nc4ccccc24)CCC3)cc(OC)c1OC
The “hERG current change (%, negative = inhibition) at 10uM” value of the first is higher: 28.7% for the first, -7.51% for the second.

First: COc1ccccc1NC(=O)COC(=O)c1ccccc1OCC(=O)Nc1ccc(SC(F)F)cc1
Second: COc1ccccc1C(=O)COC(=O)c1ccccc1OCC(=O)Nc1ccc(SC(F)F)cc1
The “hERG current change (%, negative = inhibition) at 10uM” value of the first is lower: 1.67% for the first, 12.6% for the second.

First: CN(C)C(=O)COC(=O)c1ccccc1OCC(=O)Nc1ccc(SC(F)F)cc1
Second: O=C(COC(=O)c1ccccc1O)Nc1ccc(OC(F)F)cc1
The “hERG current change (%, negative = inhibition) at 10uM” value of the first is lower: -51.8% for the first, 2.74% for the second.

Compared with `O=C(COC(=O)c1cc(S(=O)(=O)N2CCCC2)ccc1O)Nc1ccc(S(=O)(=O)N2CCOCC2)cc1`, `O=C(COC(=O)c1cc(S(=O)(=O)N2CCCC2)ccc1O)Nc1ccc(SC(F)F)cc1` is lower in “hERG current change (%, negative = inhibition) at 10uM” value: 23.6% for the first, -57.5% for the second.

First: O=C(COC(=O)c1ccccc1O)Nc1ccc(S(=O)(=O)N2CCCCC2)cc1
Second: CN(C(=O)c1ccccc1C(=O)OCC(=O)Nc1ccc(S(N)(=O)=O)cc1)c1ccccc1
The “hERG current change (%, negative = inhibition) at 10uM” value of the first is higher: 3.29% for the first, -5.32% for the second.

Going from `O=C(NC(Cc1ccccc1)c1ccc2c(c1)OCCCO2)c1ccc(F)cc1` (centres unmarked) to `Cc1ccc(O)c(Nc2nc(-c3ccccc3)nc3ccccc23)c1`, the “hERG current change (%, negative = inhibition) at 10uM” value rises from 8.05% to 14.9%.

Compared with `COc1ccc2cc1Oc1ccc(cc1)CC1c3c(cc(OC)c4c3Oc3cc5c(cc3O4)CCNC5C2)CCN1C` (centres unmarked), `COc1ccc(Nc2c3c(nc4ccccc24)CCCC3)cc1OC` is lower in “hERG current change (%, negative = inhibition) at 10uM” value: 0.681% for the first, -73.2% for the second.

Going from `N#Cc1c(Cl)nc(SCc2ccccc2)nc1-c1ccccc1` to `COc1ccccc1Nc1nc(-c2ccccc2)nc2ccccc12`, the “hERG current change (%, negative = inhibition) at 10uM” value rises from 8.45% to 23.5%.

First: CN(C(=O)c1ccccc1C(=O)OCC(=O)Nc1ccc(OC(F)F)cc1)c1ccccc1
Second: CN(C(=O)c1ccccc1C(=O)OCC(=O)Nc1ccccc1)c1ccccc1
The “hERG current change (%, negative = inhibition) at 10uM” value of the first is lower: -54% for the first, 0.655% for the second.

Compared with `CCOc1cc2c(Cl)ncnc2c(OCC)c1OCC`, `CCOC(=O)c1oc2cc(O)c(CC)cc2c(=O)c1-c1cscn1` is lower in “hERG current change (%, negative = inhibition) at 10uM” value: 23.3% for the first, 2.56% for the second.

Compared with `COc1ccc(OC)c(Nc2c3ccccc3nc3ccccc23)c1`, `COc1ccc([N+](=O)[O-])cc1Nc1c2ccccc2nc2ccccc12` is higher in “hERG current change (%, negative = inhibition) at 10uM” value: -11% for the first, 9.54% for the second.

Compared with `COc1cc(Nc2c3ccccc3nc3ccccc23)cc(OC)c1OC`, `COc1cc(Nc2c3c(nc4ccccc24)CCC3)cc(OC)c1OC` is higher in “hERG current change (%, negative = inhibition) at 10uM” value: -63.9% for the first, -60% for the second.

First: COc1cc(Nc2nc(SCC#N)nc3ccccc23)cc(OC)c1OC
Second: COc1cc(Nc2c3c(nc4ccccc24)CCCC3)cc(OC)c1OC
The “hERG current change (%, negative = inhibition) at 10uM” value of the first is higher: -32% for the first, -65.9% for the second.

Going from `COc1cc(NS(C)(=O)=O)ccc1Nc1c2ccccc2nc2ccccc12.Cl` to `COc1ccccc1Nc1c2ccccc2nc2ccccc12`, the “hERG current change (%, negative = inhibition) at 10uM” value falls from -67.7% to -71%.

First: COc1ccc(Nc2nc(N)c3ccccc3n2)c(OC)c1.Cl
Second: COc1ccc(Nc2nc(-c3ccccc3F)nc3ccccc23)cc1OC
The “hERG current change (%, negative = inhibition) at 10uM” value of the first is lower: -14.9% for the first, 0.695% for the second.

Compared with `COc1cc(NC(=O)c2ccc3c(SCC(=O)O)c4c(nc3c2)CCCC4)cc(OC)c1OC`, `COc1ccc(NC(=O)COC(=O)c2c3c(nc4ccccc24)CCCC3)cc1Cl` is lower in “hERG current change (%, negative = inhibition) at 10uM” value: 12.3% for the first, 9.73% for the second.

Compared with `COc1ccc(S(=O)(=O)N2CCCCCC2)cc1NC(=O)CN1C(=O)NC(C)(c2ccc(C)cc2)C1=O` (centres unmarked), `COc1ccc(C2(c3ccc(OC)cc3)NC(=O)N(CC(=O)NC3(C#N)CCCCC3)C2=O)cc1` is lower in “hERG current change (%, negative = inhibition) at 10uM” value: -12.8% for the first, -42.4% for the second.

First: Cc1ccc(NC(=O)CCC(=O)c2cccs2)cc1F
Second: Cc1cc(=O)oc(C)c1C(=O)OCC(=O)c1ccccc1
The “hERG current change (%, negative = inhibition) at 10uM” value of the first is higher: 2.31% for the first, -5.02% for the second.

Going from `Cc1ccc(O)c(Nc2ncnc3ccccc23)c1.Cl` to `COC(=O)c1c2c(nc3ccccc13)CCC2`, the “hERG current change (%, negative = inhibition) at 10uM” value falls from 11.8% to -3.81%.

Compared with `CN(C)/C=C(\C(=O)c1ccc(F)cc1F)c1nnnn1-c1ccccc1`, `COc1ccc(C2CC(=O)N(c3ccccc3)C3=C2C(=O)CCC3)cc1` (centres unmarked) is lower in “hERG current change (%, negative = inhibition) at 10uM” value: 21.1% for the first, 13.1% for the second.

First: CCOC(=O)/C(C#N)=C/Nc1ccccc1OC
Second: CCC1(c2ccccc2)NC(=O)N(CC(=O)NC2(C#N)CCCCC2)C1=O (centres unmarked)
The “hERG current change (%, negative = inhibition) at 10uM” value of the first is lower: 0.538% for the first, 2.94% for the second.

Going from `CCN(C(=O)CN1C(=O)NC(c2ccccc2)(c2ccc(C)c(C)c2)C1=O)C1CCCCC1` (centres unmarked) to `CCN(C(=O)CN1C(=O)NC(c2ccccc2)(c2ccc(C)c(C)c2)C1=O)C1CCS(=O)(=O)C1` (centres unmarked), the “hERG current change (%, negative = inhibition) at 10uM” value falls from -33.3% to -53.4%.

First: Cc1ccc(C2(c3ccccc3)NC(=O)N(CC(=O)NC3CCS(=O)(=O)C3)C2=O)cc1C (centres unmarked)
Second: Cc1ccc(C2(c3ccccc3)NC(=O)N(CC(=O)N(C)C3CCS(=O)(=O)C3)C2=O)cc1C (centres unmarked)
The “hERG current change (%, negative = inhibition) at 10uM” value of the first is higher: -9.17% for the first, -22% for the second.

Compared with `N#CC1(NC(=O)CN2C(=O)NC(c3ccccc3)(c3ccccc3)C2=O)CCCC1`, `Cc1ccc(C2(c3ccccc3)NC(=O)N(CC(=O)NC3(C#N)CCCC3)C2=O)cc1C` (centres unmarked) is lower in “hERG current change (%, negative = inhibition) at 10uM” value: -55% for the first, -63.4% for the second.

Going from `Cc1cc(NC(=O)CN2C(=O)NC(c3ccccc3)(c3ccc(C)c(C)c3)C2=O)no1` (centres unmarked) to `Cc1ccc(C2(c3ccccc3)NC(=O)N(CC(=O)NCc3ccccc3)C2=O)cc1C` (centres unmarked), the “hERG current change (%, negative = inhibition) at 10uM” value rises from -48.5% to -23%.

Compared with `N#CC1(NC(=O)CN2C(=O)NC3(CCCCCC3)C2=O)CCCCC1`, `O=C1c2ccccc2C2NC(=O)C3(CCCCC3)N12` (centres unmarked) is higher in “hERG current change (%, negative = inhibition) at 10uM” value: -0.951% for the first, 7.54% for the second.
